# Only some compounds are listed: those with a hit (about 7.8% of all), similar ones and a draw of the others.
# HCV inhibitor: qHTS Assay for Inhibitors of Hepatitis C Virus (HCV) | AID 651820, 2012 | 340,000 tested, 3.4% active | Potency, µM (top dose mostly 41.8 µM), inactives show at the highest dose activity change, negative = inhibition, most hits filed as inhibitors | Huh7.5.1 HCVcc-Cre infection, luciferase reporter, 44 h; active = well fitted inhibition curve with a large enough effect; inconclusive = small, poorly fitted or top-dose-only effect, or another doubt; inactive = no such curve, though single readings can be large or run the other way; note: potency is the fitted concentration of half-maximal effect
#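 Reporter virus HCVcc-Cre (~0.5 moi) infects cells exposed to compound; seeding density 1,000 cells/well with 4 h settling beforehand. Luminescence, 15 sec read, taken 44 h post-infection following a 15 min RT substrate incubation.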
# VACV Venus inh: qHTS for Stage-Specific Inhibitors of Vaccinia Orthopoxvirus: Venus Reporter Primary qHTS. 330,000 tested, 0.46% active. Vaccinia virus Venus reporter expression, fluorescence. AID 720580, 2013. Potency, µM (doses to about 36.5 µM), for inactives: top-dose activity change, negative = inhibition, usual class: inhibitors; calls by dose curve; tested in A549 cells; note: potency is the fitted concentration of half-maximal effect; nearly all actives have a fitted effect of over 30% in size
# LASV entry inh: qHTS for Inhibitors of binding or entry into cells for Lassa Virus | Lassa virus pseudotype entry inhibition, cell reporter | Potency, µM (titrated, usually from 37.9 µM), for inactives: top-dose activity change, negative = inhibition, usual class: inhibitors | 300,000 tested, 1.2% active | AID 540256, 2011; calls by dose curve; tested in HEK293 cells; note: potency is the fitted concentration of half-maximal effect; nearly all actives have a fitted effect of over 50% in size
# VACV mCherry inh: qHTS for Stage-Specific Inhibitors of Vaccinia Orthopoxvirus: mCherry Reporter Primary qHTS | Vaccinia virus mCherry reporter infection, fluorescence | Potency, µM (series often up to 36.5 µM), inactives show at the top dose activity change, negative = inhibition, hits mostly inhibitors | 310,000 tested, 0.63% active; calls by dose curve; tested in A549 cells; note: potency is the fitted concentration of half-maximal effect; nearly all actives have a fitted effect of over 35% in size
# Marburg entry inh: qHTS for inhibitors of binding or entry into cells for Marburg Virus | Marburg virus pseudotyped entry inhibition, cell reporter | AID 540276, 2011 | Potency, µM (series often up to 37.8 µM), for inactives: at the top dose activity change, negative = inhibition, hits mostly inhibitors | 300,000 tested, 1.8% active; calls by dose curve; tested in HEK293 cells; note: potency is the fitted concentration of half-maximal effect
# HCMV antiviral: qHTS Assay for inhibitors of the human cytomegalovirus (HCMV); HFF cells, HCMV-luciferase reporter, 72 h; stronger effect = lower value; activity change, negative = inhibition, % at 57.5 µM; 410,000 tested, 4.5% active; AID 1259415, 2018; in the data active = activity change below about -60%; inconclusive = no clear call, values can overlap the other calls; inactive = above about -39%
#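 Inhibition of viral replication was scored as loss of reporter luminescence in HFFs infected with HCMV-luciferase (MOI 1 PFU/cell) for 72 h; compounds tested at 2 doses, normalized to buffer and Salinomycin controls.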
# * marks the source's active call; other numbers are inactive results; i = inactive; ? = inconclusive; . = no result shown; [ ] = dose if it differs, or a comment. % is set by controls: 0 for no effect and ±100 for the full control effect.
SMILES,HCV inhibitor,VACV Venus inh,LASV entry inh,VACV mCherry inh,Marburg entry inh,HCMV antiviral
CCCCCc1cc(=O)oc2c(C(CCN3CCCC(C)C3)c3ccc4c(c3)OCO4)c(OC)cc(OC)c12 (stereo not given),?,?,.,-15%,.,?
NC(=S)N=Nc1c(O)n(CCCl)c2ccccc12,?,1µM*,13%,?,-16%[46.1 µM],-10
O=C1NC(=S)NC(=O)C1=Cc1c(Cl)cccc1Cl,10%,-8%,0%[46.1 µM],-4%,11%[46.1 µM],-61*
COc1ccccc1N(C)S(=O)(=O)c1ccc(C(=O)N(C)Cc2cccc(OC)c2OC)cc1,.,-17%,.,-12%,.,?
Cc1ccc(CN2C(=O)C(CC(C)C)Nc3ncnc(N4CCCCC4)c32)cc1 (stereo not given),.,-21%,.,1%,.,-19
Cc1ccc(-c2nc3cccc(C)n3c2Nc2ccc(F)cc2)o1,.,-11%,.,-18%,.,.
CCCCCc1cc(=O)oc2c(C(CCN3CCCCC3)c3ccc4c(c3)OCO4)c(OC)cc(OC)c12 (stereo not given),?,14µM*,.,?,.,-80*
COc1ccc(-c2n[nH]c(C)c2-c2cnn(-c3ccccc3)c2)c(O)c1,-22%,.,-16%,.,?,61
CC(=O)NC(Cc1ccc(N(CCCl)CCCl)cc1)C(=O)O (stereo not given),1%,-3%,-29%,i,?,-25
CCN(CC)C(c1ccc(F)cc1)c1nnnn1C1CCCCC1 (stereo not given),11%,.,2%,.,4%,-11
O=C(/C=C/NNC(=O)c1ccc(Cl)cc1)c1ccccc1,8.9µM*,-20%,.,-7%,.,-16
N#Cc1cccc(C(=O)C(=O)N2CCC(c3ccccc3)CC2)c1,.,-13%,.,?,.,-14
COc1cc(N/N=C/c2ccc(N(C)C)cc2)ncn1,4%,-10%,.,-7%,.,70
COc1ccccc1/C=C/c1ccc2cccc(O)c2n1,?,-12%,-26%[46.1 µM],?,?,11
c1ccc(Cn2c(CNc3nc4ccccc4n3CCN3CCCCC3)nc3ccccc32)cc1,11µM*,-25%,?,.,?,-2
CCN(CC)C1=NC(=[N+](CC)CC)c2ccccc21,?,.,?,.,?,-103*
Cc1nc2c(-c3ccccc3)c[nH]n2c(=O)c1Cc1ccccc1,?,-21%,?,i,9.2µM*,-99*
COc1ccc(S(=O)(=O)Nc2cc(C)c(O)c(S(=O)(=O)c3ccccc3)c2)cc1,6%,.,7%,.,?,-4
Cc1ccc(Oc2cccc3c2S(=O)(=O)N([C@H](C)c2ccccc2)C[C@@H](COCc2ccccc2)O3)cc1,.,.,.,.,.,-78*
CCn1c(SCc2cccc(F)c2)nc2c(c1=O)SCC2,12%,-8%,15%,i,-23%[46.1 µM],-60*
Cc1ccc2oc(=O)n(CCNC(=O)Nc3ccc(Cl)cc3)c2c1,.,-10%,-8%[46.1 µM],-11%,0%[46.1 µM],-30
O=C(CNC(=O)c1ccco1)N/N=C/c1cc(Br)ccc1O,?,?,.,?,2µM*,22
COc1ccc(C2CC(c3ccccc3Cl)=NN2c2ccc(S(N)(=O)=O)cc2)cc1 (stereo not given),?,?,.,13µM*,.,11
Cc1ccccc1Nc1nc(N)nc(COC(=O)CC2CC3CCC2C3)n1 (stereo not given),4%,-8%,?,i,14µM*,-26
COCc1cc(=O)n2[nH]cc(-c3ccccc3)c2n1,5%,-21%,15%,-19%,-1%,45
CC(=O)c1cccc(Nc2nc(-c3cccnc3)cs2)c1,?,-25%,?,?,?,38
O=C(c1ccc(C(F)(F)F)cc1)N(Cc1cc2ccc(F)cc2nc1N1CCOCC1)C1CC1,.,-1%,.,-5%,.,.
COc1ccc(-c2nsc(NC(=O)C(C)Oc3ccc(Cl)c(C)c3)n2)cc1 (stereo not given),.,-11%,7%[46.1 µM],-6%,1%[46.1 µM],-65*
